PubChem BioAssay AID1159580 (chemical genetic matrix, 2015)
Values joined by “and” are separate entries in the source; they are usually repeats but may differ in a detail not shown here. Equal entries are not always repeated. In all, about 5,500 compounds went through this assay and about 2,000 (36%) were called active. Another 18% or so got no clear call; they are omitted. Rule as the data show it: active = normalized growth mostly below about 0.91 (no sharp cut-off); inconclusive = no clear call, values can overlap the other calls; inactive = mostly above about 0.92. Some of the results follow.

Assay: chemical genetic growth profiling, strain panel (AID 1159580);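 also: tested at 20 µM; growth read once vehicle control cultures reached saturation at 30 °C; 1 = growth at the plate median or of vehicle wells; lower values mean less growth of the strain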
Settings: S. cerevisiae deletion strains, growth OD

Measured: normalized growth

Cc1nc2ccccn2c(=O)c1CCN1CCC(C(=O)c2ccc(F)cc2)CC1
inactive: locus YAL013W, strain DEP1, hits give low values 1.02 and 1.01 | locus YAL021C, strain ccr4, hits give low values 1 | locus YAL026C, strain drs2, hits give low values 1 | locus YAL030W, strain snc1, hits give low values 0.999 | locus YAL040C, strain CLN3, hits give low values 0.993 | locus YBL061C, strain skt5, hits give low values 0.983 | locus YBR009C, strain hhf1, hits give low values 0.987 | locus YBR021W, strain FUR4, hits give low values 0.981 | locus YBR023C, strain chs3, hits give low values 0.986 | locus YBR171W, strain sec66, hits give low values 0.981 | locus YBR229C, strain ROT2, hits give low values 1.02 | locus YBR231C, strain swc5, hits give low values 0.984 | locus YBR279W, strain paf1, hits give low values 0.977 | locus YCL011C, strain gbp2, hits give low values 0.997 | locus YCL016C, strain dcc1, hits give low values 0.989 | locus YCL029C, strain bik1, hits give low values 0.999 | locus YCL061C, strain MRC1 (second series), hits give low values 1.01 | locus YCL061C, strain MRC1, hits give low values 1.02 | locus YCL069W, strain vba3, hits give low values 1 | locus YCR088W, strain abp1, hits give low values 0.982 | locus YDL005C, strain med2, hits give low values 0.973 | locus YDL035C, strain GPR1, hits give low values 1.02 | locus YDL040C, strain nat1, hits give low values 1 | locus YDL074C, strain BRE1, hits give low values 1.07 | locus YDL101C, strain DUN1, hits give low values 1.04 | locus YDL134C, strain PPH21, hits give low values 1.02 | locus YDL185W, strain tfp1, hits give low values 0.992 | locus YDL192W, strain arf1, hits give low values 0.997 | locus YDR001C, strain nth1, hits give low values 0.986 | locus YDR069C, strain doa4, hits give low values 0.972 | locus YDR101C, strain arx1, hits give low values 0.979 | locus YDR137W, strain rgp1, hits give low values 0.976 | locus YDR150W, strain NUM1, hits give low values 1.03 and 1 | locus YDR159W, strain sac3, hits give low values 0.977 | locus YDR162C, strain NBP2, hits give low values 1.05 | locus YDR195W, strain ref2 0.996 | locus YDR297W, strain sur2, hits give low values 0.98 | locus YDR318W, strain mcm21, hits give low values 0.983 | locus YDR334W, strain swr1, hits give low values 0.982 | locus YDR335W, strain msn5, hits give low values 0.984 | locus YDR363W, strain ESC2, hits give low values 1.01 | locus YDR388W, hits give low values 0.995 | locus YDR392W, strain spt3, hits give low values 0.988 | locus YDR502C, strain sam2, hits give low values 1.01 | locus YEL003W, strain gim4, hits give low values 0.997 | locus YEL037C, strain rad23, hits give low values 0.984 | locus YEL061C, strain CIN8 (second series), hits give low values 0.994 | locus YEL061C, strain CIN8, hits give low values 1.01 | locus YER002W, strain NOP16, hits give low values 0.983 | locus YER015W, strain faa2, hits give low values 0.997 | locus YER016W, strain bim1, hits give low values 0.985 | locus YER110C, hits give low values 0.991 | locus YER111C, strain swi4, hits give low values 0.973 | locus YER155C, strain BEM2 (second series), hits give low values 1 | locus YER155C, strain BEM2, hits give low values 1.02 | locus YER167W, strain BCK2, hits give low values 1.01 | locus YFR010W, strain ubp6, hits give low values 0.989 | locus YGL078C, strain dbp3, hits give low values 0.999 | locus YGL086W, strain mad1, hits give low values 0.996 | locus YGL167C, strain pmr1, hits give low values 0.983 | locus YGL173C, strain kem1, hits give low values 0.992 | locus YGL227W, strain vid30, hits give low values 1 | locus YGL240W, strain doc1, hits give low values 1.01 | locus YGL248W, strain PDE1, hits give low values 1.02 | locus YGL253W, strain hxk2, hits give low values 0.996 | locus YGR078C, strain PAC10, hits give low values 1.04 and 1.02 | locus YGR135W, strain pre9, hits give low values 1 | locus YGR229C, strain SMI1, hits give low values 1.04 | locus YGR252W, strain gcn5, hits give low values 0.945 | locus YHR013C, strain ard1, hits give low values 0.97 | locus YHR027C, strain rpn1, hits give low values 0.985 | locus YHR030C, strain SLT2, hits give low values 1.02 | locus YHR079C, strain IRE1 (second series), hits give low values 0.985 | locus YHR079C, strain IRE1, hits give low values 1.05 | locus YHR094C, strain hxt1, hits give low values 0.998 | locus YHR129C, strain ARP1, hits give low values 1.02 | locus YHR142W, strain chs7, hits give low values 0.968 | locus YHR200W, strain rpn10, hits give low values 0.998 | locus YIL066C, strain RNR3, hits give low values 1.03 | locus YIL073C, strain SPO22, hits give low values 0.973 | locus YIL125W, strain kgd1, hits give low values 1 | locus YIR030C, strain dcg1, hits give low values 1 | locus YJL092W, strain hpr5, hits give low values 0.987 | locus YJL095W, strain BCK1 (second series), hits give low values 0.986 | locus YJL095W, strain BCK1, hits give low values 1.04 and 1.01 | locus YJL115W, strain asf1, hits give low values 0.991 | locus YJL129C, strain trk1, hits give low values 0.987 | locus YJL134W, strain LCB3, hits give low values 1.02 | locus YJL154C, strain vps35, hits give low values 0.987 | locus YJL164C, strain tpk1, hits give low values 0.993 | locus YJL166W, strain qcr8, hits give low values 0.996 | locus YJL168C, strain set2, hits give low values 0.99 | locus YJL187C, strain SWE1 (second series), hits give low values 1.03 | locus YJR043C, strain POL32, hits give low values 1 | locus YJR066W, strain TOR1, hits give low values 0.993
